The assay is described as follows: Confirmatory qHTS for Identification of Small Molecule Activators of Huntingtin-Antisense Promoter Activity. An outline of the steps:
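Activity normalized between vehicle control (0%) and zero RLU (-100%) from firefly luminescence (Dual-Glo). Compounds, up to 57.5 uM final, incubated 24 h at 37C on HEK293 reporter cells plated 24 h earlier.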

Activity calls are given as the source filed them. A call without a number means that no potency is given here. Calls come from the whole dose curve; as a rule, active = well fitted activation curve with a large enough effect; inconclusive = small, poorly fitted or top-dose-only effect; inactive = no such curve, though single readings can be large or run the other way.

The text below walks through data of PubChem BioAssay AID1508622 (National Center for Advancing Translational Sciences (NCATS), 2021).

Turning to `CC(=O)c1ccc(N2CCN(c3ncnc4c3cnn4-c3cc(Cl)ccc3C)CC2)cc1`, the Potency entry was “inactive”. The result for `CCN(c1ccccc1)S(=O)(=O)c1cc(C(=O)Nc2ccc(Br)cc2)ccc1F` reads “inactive”. In the case of `N#Cc1ccccc1S(=O)(=O)N1CCC(Oc2ccc(-n3cnnn3)cc2)CC1`, the Potency result was “inactive”. For the compound `COc1ccc(NC(=O)Cn2c(SCc3ccc(F)cc3)nc3cccnc32)cc1OC`, the Potency entry was “inactive”.
